Assay outcomes deposited in PubChem by National Center for Advancing Translational Sciences (NCATS).
G9a inh – qHTS Assay for Inhibitors of Histone Lysine Methyltransferase G9a; Potency, µM (highest dose often 102 µM), inactives show at the top dose activity, negative = inhibition, hits mostly inhibitors; 8.8% of 350,000 active; Histone-lysine N-methyltransferase EHMT2 (Homo sapiens), Q96KQ7; G9a H3K9 monomethylation, AlphaScreen, 2 h; also: % is scaled to controls: 0 for no effect and ±100 for the full control effect; nearly all actives have a fitted effect of over 75% in size
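Compounds were preincubated with 20 nM G9a for 15 min, after which biotinylated H3K9 peptide (500 nM) and SAM (20 uM) started a 2 h room-temperature reaction. Monomethylated product was quantified by antibody-based AlphaScreen chemiluminescence.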
HP1b binding inh – HTS for Inhibitors of HP1-beta Chromodomain Interactions with Methylated Histone Tails; AlphaScreen HP1-beta / biotin-H3K9me3 peptide binding; Potency, µM (titrated, usually from 114 µM), for the others: at the top dose activity change, negative = inhibition, usual class: inhibitors; 0.56% of 390,000 active; also: nearly all actives have a fitted effect of over 70% in size
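AlphaScreen: HP1-beta (50 nM) preformed 30 min with biotin-H3(1-18)K9me3 peptide (50 nM) in PBS pH 7.4, 0.01% Tween-20. Compound added for 30 min at RT, then streptavidin donor/nickel chelate acceptor beads (10 ug/mL) for 30 min.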
GLS inhibitor – qHTS for Inhibitors of Glutaminase (GLS). GLS enzymatic activity, qHTS titration. Glutaminase kidney isoform, mitochondrial (Homo sapiens), O94925. 0.21% of 410,000 active. Potency, µM (titrated, usually from 45.5 µM), for inactives: top-dose activity change, negative = inhibition, actives largely listed as inhibitors; also: % is scaled to controls: 0 for no effect and ±100 for the full control effect
Target sequence (O94925 whole entry, looked up, canonical isoform): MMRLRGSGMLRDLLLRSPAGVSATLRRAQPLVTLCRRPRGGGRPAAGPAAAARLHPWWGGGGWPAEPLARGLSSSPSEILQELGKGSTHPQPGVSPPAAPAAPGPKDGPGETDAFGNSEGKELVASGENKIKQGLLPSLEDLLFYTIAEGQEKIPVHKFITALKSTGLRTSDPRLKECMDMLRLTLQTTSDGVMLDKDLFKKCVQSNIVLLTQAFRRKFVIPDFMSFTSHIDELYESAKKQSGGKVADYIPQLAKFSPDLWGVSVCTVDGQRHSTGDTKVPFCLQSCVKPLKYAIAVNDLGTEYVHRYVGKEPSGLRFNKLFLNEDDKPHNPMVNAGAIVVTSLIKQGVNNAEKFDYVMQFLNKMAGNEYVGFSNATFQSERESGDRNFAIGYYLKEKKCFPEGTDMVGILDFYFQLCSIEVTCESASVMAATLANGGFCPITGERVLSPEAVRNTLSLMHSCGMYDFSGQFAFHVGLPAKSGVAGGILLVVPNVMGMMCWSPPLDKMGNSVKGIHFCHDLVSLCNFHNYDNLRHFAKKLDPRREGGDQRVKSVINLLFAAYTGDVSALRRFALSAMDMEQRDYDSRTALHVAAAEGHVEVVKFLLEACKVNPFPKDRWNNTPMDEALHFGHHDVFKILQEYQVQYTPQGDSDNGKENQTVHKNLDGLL
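hKGA in 45 mM KH2PO4 pH 8.2, 0.02% Tween-20 with pin-transferred compounds; 1 mM L-glutamine (stock) plus glutamate oxidase/HRP/Amplex Red coupling added. Fluorescence read initially and after 30 min at RT.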
BAZ2B block – qHTS Assay for Inhibitors of BAZ2B; Potency, µM (top dose mostly 114 µM), for the others: at the highest dose activity change, negative = inhibition, usual class: inhibitors; AlphaScreen BAZ2B-H3K14Ac peptide displacement; Bromodomain adjacent to zinc finger domain protein 2B (Homo sapiens), Q9UIF8; 4.4% of 360,000 active; also: % is scaled to controls: 0 for no effect and ±100 for the full control effect; nearly all actives have a fitted effect of over 60% in size
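Multi-concentration screen (max 110 uM) measuring displacement of acetylated histone H3 peptide from BAZ2B by AlphaScreen, using 50 nM protein, 50 nM peptide and 10 ug/mL streptavidin donor plus Ni-chelate acceptor beads.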
JMJD2A Tudor – qHTS Assay for Inhibitors of JMJD2A-Tudor Domain; Lysine-specific demethylase 4A (Homo sapiens), O75164; AlphaScreen JMJD2A-Tudor / H3K4me3 peptide binding; Potency, µM (titrated, usually from 114 µM), inactives show at the highest dose activity change, negative = inhibition, usual class: inhibitors; 4.4% of 390,000 active; also: % is scaled to controls: 0 for no effect and ±100 for the full control effect; nearly all actives have a fitted effect of over 50% in size
Starred values were filed as active, the others as inactive; [ ] = dose if it differs, or a comment. Compounds with a hit are over-represented: about 10% of the library has one in this group of screens. Calls follow the shape of the dose curve; as a rule, active = well fitted curve in the direction sought with a large enough effect; inconclusive = small, poorly fitted or top-dose-only effect, or another doubt; inactive = no such curve, though single readings can be large; an effect the other way counts as inactive or inconclusive. Potency is read from the fitted curve at half-maximal effect.

`CC(=O)COc1nc2c(c(-c3ccco3)c1C#N)CCc1ccccc1-2` gave G9a inh 45µM*, HP1b binding inh 9%, GLS inhibitor -1%, BAZ2B block -16% and JMJD2A Tudor 22%.
For COc1cccc2sc3cc(C#Cc4ccccn4)ccc3c(=O)c12 the results were HP1b binding inh -7%, GLS inhibitor -3% and JMJD2A Tudor 28µM*.
`CCOC(=O)c1ccc(OC(=O)c2cn(-c3ccc(C)cc3)c(=O)c3ccccc23)cc1` gave G9a inh -5%[59 µM], HP1b binding inh 28%[57 µM], GLS inhibitor 7%, BAZ2B block 4% and JMJD2A Tudor -11%.
Screening NNc1nc(Nc2ccc([N+](=O)[O-])cc2)nc(N2CCCCCC2)n1 returned HP1b binding inh 109%, GLS inhibitor 7%, BAZ2B block 28µM* and JMJD2A Tudor 56µM*.
For CC(C)(CO)NC(=S)NCc1ccco1 the results were G9a inh 40µM*, HP1b binding inh 8%, GLS inhibitor 11%, BAZ2B block -7% and JMJD2A Tudor -13%.
Screening COc1ccc(S(=O)(=O)Nc2c(C)cccc2C)cc1-n1cnnn1 returned G9a inh -13%, HP1b binding inh 12%, GLS inhibitor 0%, BAZ2B block 2% and JMJD2A Tudor -5%.
Cc1cc(C)cc(NC(=O)C(CC(C)C)NC(=O)C2CCCCC2)c1 (stereo not drawn) was read as G9a inh 19%[59 µM], HP1b binding inh 32%, GLS inhibitor 1%, BAZ2B block 0% and JMJD2A Tudor -1%.
Screening O=[N+]([O-])c1ccc(N=Nc2ccc(O)cc2O)cc1 returned G9a inh 40µM*, HP1b binding inh 15%, GLS inhibitor -4%, BAZ2B block 32µM* and JMJD2A Tudor -8%.
Screening O=C(C1CCCN(C2CC(=O)N(c3ccc(F)cc3)C2=O)C1)N1CCCC1 (stereo not drawn) returned G9a inh 45µM*, HP1b binding inh 28%, GLS inhibitor 0%, BAZ2B block -9% and JMJD2A Tudor 32µM*.
Screening CC1C(=O)N2CCCc3cc(NC(=O)C4CC4)cc1c32 (stereo not drawn) returned G9a inh -12%, HP1b binding inh -3%, GLS inhibitor 0%, BAZ2B block 13% and JMJD2A Tudor -4%.
CCOC(=O)c1c(CCl)nc2ccccc2c1C was read as G9a inh inconclusive, HP1b binding inh 32%, GLS inhibitor 0%, BAZ2B block inconclusive and JMJD2A Tudor 89µM*.
Screening CC(C)CN1CC2(CCN(S(=O)(=O)c3ccccc3)CC2)C1 returned G9a inh -2%[12.7 µM].
Screening COc1ccc(CCN2C(=O)CSC2=Nc2ccc(C(C)C)cc2)cc1OC returned G9a inh 3%, HP1b binding inh 34%, GLS inhibitor 0%, BAZ2B block -3% and JMJD2A Tudor -4%.
`CCOc1ccc(-c2cn(-c3cccc(SC)c3)c(=O)[nH]2)cc1` gave G9a inh 28µM*, HP1b binding inh 33%, GLS inhibitor 8%, BAZ2B block -7% and JMJD2A Tudor -8%.
O=C(Nc1cc(C(F)(F)F)ccc1-n1cncn1)c1ccc([N+](=O)[O-])o1 was read as G9a inh 24%[0.501 µM], HP1b binding inh -2%, GLS inhibitor -4%, BAZ2B block 0% and JMJD2A Tudor -28%.
CCOc1ccc2nc(SC3CC(=O)N(c4ccccc4)C3=O)sc2c1 (stereo not drawn) was read as G9a inh inconclusive, HP1b binding inh 76%, GLS inhibitor -7%, BAZ2B block 0% and JMJD2A Tudor inconclusive.
COCCNC(=O)/C(C#N)=C/c1c(N2CCN(c3ccccc3)CC2)nc2c(C)cccn2c1=O was read as G9a inh inconclusive, HP1b binding inh 4%, GLS inhibitor 3%, BAZ2B block -39% and JMJD2A Tudor inconclusive.
Screening CCCSc1nc(C)c2cc(C)cc(C)c2n1 returned G9a inh 78%[59 µM], HP1b binding inh 162%, GLS inhibitor -5%, BAZ2B block 105% and JMJD2A Tudor 69%.
`O=C1C2C3C=CC(C3)C2C(=O)N1/N=C/c1ccc(-c2ccccc2[N+](=O)[O-])o1` (stereo not drawn) gave G9a inh -10%[59 µM], HP1b binding inh -23%, GLS inhibitor 16%, BAZ2B block inconclusive and JMJD2A Tudor inconclusive.
CCOc1ccc(C2C(C(=O)c3ccco3)=C(O)C(=O)N2CCCn2ccnc2)cc1 (stereo not drawn) was read as G9a inh inconclusive, HP1b binding inh 22%, GLS inhibitor -12%, BAZ2B block -2% and JMJD2A Tudor 45µM*.
Screening c1ccc(Nc2nc(NCc3ccco3)c3ccccc3n2)cc1 returned G9a inh 50µM*, HP1b binding inh inconclusive, GLS inhibitor 1%, BAZ2B block inconclusive and JMJD2A Tudor 50µM*.
COc1ccc2c(=O)c3c(=O)n(Cc4ccco4)c(-c4ccco4)nc3oc2c1 was read as G9a inh 18µM*, HP1b binding inh 0%, GLS inhibitor -8%, BAZ2B block inconclusive and JMJD2A Tudor inconclusive.
For O=C(NCC(c1ccco1)N1CCCCC1)c1ccc(S(=O)(=O)Nc2ccccc2)cc1 (stereo not drawn) the results were G9a inh 3%, HP1b binding inh 8%, GLS inhibitor -5%, BAZ2B block -1% and JMJD2A Tudor -15%.
Screening COc1ccccc1CN1CCCC(CN(CCN(C)C)C(=O)C2CCCC2)C1 (stereo not drawn) returned G9a inh -7%, HP1b binding inh 5%, GLS inhibitor 3%, BAZ2B block 4% and JMJD2A Tudor -6%.
`CC/C(C)=N\N=C\c1c(O)n(CC)c2cc(C3=NNC(=O)CC3)ccc12` gave G9a inh 8.9µM*, HP1b binding inh 17%, GLS inhibitor 12%, BAZ2B block -25% and JMJD2A Tudor -34%.
For COc1ccc(NCc2nc3ccccc3n2CCOc2ccc(C)cc2)cc1 the results were G9a inh 14µM*, HP1b binding inh 40µM*, GLS inhibitor inconclusive, BAZ2B block 10µM* and JMJD2A Tudor 11µM*.
For COc1ccc(C2C(C(=O)c3ccco3)=C(O)C(=O)N2CCc2ccccc2)cc1OC (stereo not drawn) the results were G9a inh 50µM*, HP1b binding inh -6%, GLS inhibitor 28%, BAZ2B block -35% and JMJD2A Tudor 79µM*.
For CCOc1ccc(-c2cn(-c3ccccc3OC)c(=S)[nH]2)cc1 the results were G9a inh inconclusive, HP1b binding inh 14%, GLS inhibitor 8%, BAZ2B block -35% and JMJD2A Tudor -29%.
